High-throughput results deposited in PubChem BioAssay by several laboratories.
Sampled rows, rich in hits. Any-hit rate of the full collection: about 3.6%.
ERa coact inh = ERα–SRC-1 coactivator interaction inhibitors, primary screen, biochemical, TR-FRET, ERα LBD, estradiol-bound; Estrogen receptor (Homo sapiens), P03372; TR-FRET ER-alpha LBD / SRC-1 peptide; inhibition, % at 25.6 µM; 86,000 compounds, 1.7% hits; in the data active = inhibition above about 50%
Target sequence (P03372 whole entry, looked up, the tested form may be a part): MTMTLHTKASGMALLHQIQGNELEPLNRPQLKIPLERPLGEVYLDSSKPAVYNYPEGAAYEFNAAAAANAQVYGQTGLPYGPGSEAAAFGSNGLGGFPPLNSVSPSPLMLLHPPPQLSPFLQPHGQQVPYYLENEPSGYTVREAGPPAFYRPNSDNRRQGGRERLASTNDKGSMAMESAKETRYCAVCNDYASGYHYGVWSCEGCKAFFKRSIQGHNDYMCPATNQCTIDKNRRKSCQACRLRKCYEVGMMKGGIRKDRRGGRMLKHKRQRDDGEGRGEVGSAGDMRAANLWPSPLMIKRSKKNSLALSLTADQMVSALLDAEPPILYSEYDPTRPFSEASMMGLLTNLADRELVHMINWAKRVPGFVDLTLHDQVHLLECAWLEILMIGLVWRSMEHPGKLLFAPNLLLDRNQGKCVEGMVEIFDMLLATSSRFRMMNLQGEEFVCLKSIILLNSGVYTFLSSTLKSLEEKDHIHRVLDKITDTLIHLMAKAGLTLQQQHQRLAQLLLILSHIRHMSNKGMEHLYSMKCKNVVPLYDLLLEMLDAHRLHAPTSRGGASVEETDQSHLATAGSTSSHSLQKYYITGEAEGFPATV
NFkB transloc inh = inhibitors of IL-1B driven NFkB p65 nuclear import, primary screen, imaging, HUVEC, IL-1B stimulus, high-content imaging | HUVEC IL-1B NFkB p65 nuclear translocation imaging | inhibition, % at 2 µM | 94,000 compounds, 0.43% hits | AID 796, 2007;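 active = inhibition above about 30% together with a positive call from visual inspection of the well image, limit read from the data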;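 note: nuclear over cytoplasmic p65 intensity ratio measured by imaging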
ERa coact pot = enhancers of ERα–SRC-1 coactivator binding, primary screen, biochemical, TR-FRET, ERα LBD, low estradiol; 86,000 compounds, 1.3% hits; coactivator binding (% of control), % at 25.6 µM; TR-FRET ERalpha-LBD/SRC-Cy5 coactivator binding, 2 h; 100 = basal binding, no effect; in the data active = activity above about 200%;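 note: binding measured in presence of low estradiol as agonist stimulus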
HUVEC tox IL1B = cytotoxicity in IL-1B stimulated HUVEC, primary screen, cytotoxicity control for IL-1B NFkB translocation project, imaging, Hoechst nuclear count, IL-1B stimulus | HUVEC cell count loss | cell count reduction, % at 2 µM | 94,000 compounds, 0.41% hits | AID 845, 2007;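 active = cell count reduction more than 3 SD above the screen-wide mean, cut at about 70% in these data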
IL1B NFkB pot = enhancers of NFkB p65 translocation in HUVEC – imaging, IL-1B stimulus, high-content imaging, primary screen. HUVEC IL-1B NFkB p65 nuclear translocation imaging. activation, % at 2 µM. 94,000 compounds, 0.3% hits. AID 819, 2007;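 active = activation above 40%, about the mean plus 3 SD, also judged a hit on visual image review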;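 note: percent activation is computed from the nuclear over cytoplasmic p65 intensity ratio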
ERb SRC1 inh = inhibitors of ERβ-SRC1 coactivator interaction, primary screen, biochemical, TR-FRET, ERβ LBD, SRC-1 peptide; TR-FRET ER-beta LBD / SRC1-Cy5 peptide binding; receptor agonist-loaded with 1 µM estradiol; inhibition, % at 25.6 µM; 86,000 compounds, 1.3% hits; AID 633, 2007;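 active = compounds whose percent inhibition of the receptor-coactivator binding signal exceeds about 50% in the single-dose screen, limit read from the data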
Each line names hits and unclear results; the compound was inactive in the other large screens; [ ] = dose if it differs, or a comment.

O=C(Nc1c(-c2ccccc2)nc2sccn12)c1ccccc1	ERa coact inh 72.1[fluorescence artefact?], ERb SRC1 inh 71.1[fluorescence artefact?] (no result: NFkB transloc inh, HUVEC tox IL1B, IL1B NFkB pot)
CCOC(=O)N1CCN(c2nc(C)c3c(n2)CC(C)CC3=O)CC1 (stereo unspecified)	IL1B NFkB pot 40.4
COc1cc2c(cc1OC)C(=O)CC(C)S2 (stereo unspecified)	none (no result: ERa coact inh, ERa coact pot, ERb SRC1 inh)
CCn1c(C(=O)N2CCCC(C(=O)NCCCc3ccccc3)C2)cc2sccc21 (stereo unspecified)	ERb SRC1 inh 80[fluorescence artefact?]
CCOC(=O)C(CC)(CC)/C(C)=N/NC(=O)CC#N	none
Cc1cc(Cl)c(S(=O)(=O)N2CCN(c3ccc(F)cc3)CC2)cc1OCC(=O)NC1CCCCC1	none
CCOC(=O)C(CCC(=O)O)(CCC(C)C)c1csc(N)n1 (stereo unspecified)	ERa coact pot active[fluorescence artefact?]
O=C(O)CCCCCNS(=O)(=O)c1ccc(Cl)cc1	NFkB transloc inh 47
O/C(=C\Sc1nnc(Cc2ccccc2)o1)c1ccc(F)cc1	none (no result: ERa coact inh, ERa coact pot, ERb SRC1 inh)
CSc1nc2ccccc2n1CC(=O)Nc1cc(C(F)(F)F)ccc1N1CCOCC1	none
O=C(Cn1ncn2c(cc3ccccc32)c1=O)NCCC1=CCCCC1	none
Cc1ccc(C(=O)N/N=C/c2ccc([N+](=O)[O-])s2)cc1	ERa coact inh 67.5
CCN(CC)S(=O)(=O)c1cc(F)ccc1OC	HUVEC tox IL1B 77
Cc1noc(C)c1C(=O)OCC(=O)NCCC1=CCCCC1	IL1B NFkB pot 113.5
Cc1ccc(-c2nnc3sc(-c4ccc5c(c4)OCCO5)nn23)cc1	ERa coact pot 303
Cc1cc(C)cc(OCC(=O)Nc2nonc2NC(=O)COc2cc(C)cc(C)c2)c1	ERa coact inh 82[fluorescence artefact?]
O=c1oc2c(O)c(O)cc3c(=O)oc4c(O)c(O)cc1c4c23	ERa coact inh 93.9[fluorescence artefact?], ERb SRC1 inh 97.9[fluorescence artefact?] (no result: NFkB transloc inh, HUVEC tox IL1B, IL1B NFkB pot)
COc1ccc(OCC(=O)N2CCN(C(=O)c3ccccc3)CC2)cc1	ERa coact pot 492.2[fluorescence artefact?]
COc1cc(OC)c(C2CC(=O)N3CN(c4ccccc4)CSC3=C2C#N)cc1OC (stereo unspecified)	none
CN(C1CCCCC1)S(=O)(=O)c1ccc(S(=O)(=O)N2CCN(CCC#N)CC2)cc1	ERb SRC1 inh 53.8
COc1cccc(Nc2ncc(C(=O)O)c3ccccc23)c1	none
c1cncc(Oc2cccc(Oc3cccnc3)c2)c1	ERb SRC1 inh 98[fluorescence artefact?]
NS(=O)(=O)c1cc2c(cc1Cl)NC(C1C[C@H]3C=C[C@@H]1C3)NS2(=O)=O (stereo partly specified)	none (no result: NFkB transloc inh, HUVEC tox IL1B, IL1B NFkB pot)
COc1ccc(C(=O)Nc2ccccc2C(=O)N(Cc2ccco2)C(C(N)=O)C(C)C)cc1 (stereo unspecified)	ERa coact inh 57.2[fluorescence artefact?]
Cc1cc(=O)n2nc(N3CCC(C(=O)NCCC4=CCCCC4)CC3)sc2n1	none (no result: NFkB transloc inh, HUVEC tox IL1B, IL1B NFkB pot)
Cc1oc(-c2ccc(F)cc2)cc1-c1nn2c(-c3ccoc3C)nnc2s1	ERa coact inh 78.6[fluorescence artefact?], ERb SRC1 inh 62.5 (no result: NFkB transloc inh, HUVEC tox IL1B, IL1B NFkB pot)
CCOC(=O)c1csc(NC(=O)CSc2nnnn2-c2cccc(OC)c2)n1	none
Cc1c(C)c2cc(Cl)c(O)c(CN(C)C)c2oc1=O	none
O=C1c2ccccc2C(=O)N1CCn1nc(Cl)nc1Cl	ERb SRC1 inh 58.5[fluorescence artefact?] (no result: NFkB transloc inh, HUVEC tox IL1B, IL1B NFkB pot)
CC[n+]1c(/C=C/C=C/N(C(C)=O)c2ccccc2)sc2ccccc21	NFkB transloc inh 57 (no result: ERa coact inh, ERa coact pot, ERb SRC1 inh)
CCCS(=O)(=O)n1nc(-c2ccc(Br)cc2)cc1N	none (no result: NFkB transloc inh, HUVEC tox IL1B, IL1B NFkB pot)
CCc1ccccc1N1CSC2=C(C#N)C(c3cc(OC)c(OC)cc3OC)CC(=O)N2C1 (stereo unspecified)	ERa coact pot 225.0[fluorescence artefact?]
Cn1nc(-c2ccc(C(=O)NCC3CCCO3)cc2)c2ccccc2c1=O (stereo unspecified)	HUVEC tox IL1B 90
